# Columns and labels:
# [1] = system: HCC1937; experiment: relative cell viability, compound + RSL3, vs DMSO (fraction of DMSO control); higher = less growth inhibition; conditions: 72 h
# [2] = system: MDA-MB-231; experiment: as above; conditions: 72 h
# 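Also: breast cancer cell viability read out with the CCK-8 kit after co-treatment of each compound with the ferroptosis inducer RSL3.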
Compound,relative cell viability [1],relative cell viability [2]
CC(c1cc2ccccc2s1)N(O)C(N)=O (configuration not stated) [Zileuton] + COC(=O)c1ccc([C@H]2c3[nH]c4ccccc4c3C[C@H](C(=O)OC)N2C(=O)CCl)cc1 [RSL3],0.895,0.633
CC(C)CCC[C@@H](C)[C@H]1CC[C@H]2[C@@H]3CC=C4C[C@@H](O)CC[C@]4(C)[C@H]3CC[C@]12C [Cholesterol] + COC(=O)c1ccc([C@H]2c3[nH]c4ccccc4c3C[C@H](C(=O)OC)N2C(=O)CCl)cc1 [RSL3],0.8,0.611
CCCCCCCCCCOc1ccc(C(=O)Nc2cc(C(=O)NCCCC)ccc2SC)cc1 + COC(=O)c1ccc([C@H]2c3[nH]c4ccccc4c3C[C@H](C(=O)OC)N2C(=O)CCl)cc1 [RSL3],0.408,0.421
O=S(=O)(O)c1ccc2cc(N=Nc3cc(S(=O)(=O)O)c4cccnc4c3O)ccc2c1 + COC(=O)c1ccc([C@H]2c3[nH]c4ccccc4c3C[C@H](C(=O)OC)N2C(=O)CCl)cc1 [RSL3],0.511,0.744
C[C@H](CCCC(C)(C)O)[C@H]1CC[C@H]2[C@@H]3CC=C4C[C@@H](O)CC[C@]4(C)[C@H]3CC[C@]12C [25-Hydroxycholesterol] + COC(=O)c1ccc([C@H]2c3[nH]c4ccccc4c3C[C@H](C(=O)OC)N2C(=O)CCl)cc1 [RSL3],0.572,0.649
CCOC(=O)c1c(NC(=O)CN2CCN(C(=O)c3ccco3)CC2)sc2c1CCC2 + COC(=O)c1ccc([C@H]2c3[nH]c4ccccc4c3C[C@H](C(=O)OC)N2C(=O)CCl)cc1 [RSL3],0.384,0.476

# Reference: the supplement of paper PMC9492666
